# Measurements as given in PubChem BioAssay (NCATS).
# Calls of active or inactive are those of the source. Entries that show only a call come without a potency. The call rests on the fitted dose curve; in most records, active means well fitted cell-killing curve with a large enough effect; inconclusive means small, poorly fitted or top-dose-only effect; inactive means flat fitted curve, though single readings scatter.
# Test: Cell Viability - LYMP1-003 - Assay at 24 hr (AID 963)
# Conditions: LYMP1-003 lymphoblastoid cell viability; series mostly up to 92.2 µM
# Source text: NIH Chemical Genomics Center [NCGC]
# NIH Molecular Libraries Screening Centers Network [MLSCN]
# National Institutes of Environmental Health Sciences [NIEHS]
# National Toxicology Program [NTP]
# We have developed a 1536-well cell-based assay for quantitative high throughput screening (qHTS) against a number of cell lines to determine in vitro cytotoxicity of small molecules. This particular assay uses a human lymphoblastoid cell line (LYMP1-003) purchased from Coriell Institute for Medical Research.
# NCGC Assay Protocol Summary:
# The CellTiter-Glo luminescent cell viability assay (Promega) is a homogeneous method to measure the number of viable cells in culture. The end point readout of this assay is based on quantitation of intracellular ATP, an indicator of metabolic activity, using the luciferase reaction. Luciferase catalyzes the oxidation of beetle Luciferin to oxyluciferin and light in the presence of ATP. The luminescent signal is proportional to amount of ATP present.
# Using the CellTiter-Glo luminescent cell viability assay, the amount of cellular ATP was measured in the lymphoblastoid cell line with complete culture medium following compound treatment for 24 hours. The assay was performed in opaque white Kalypsys 1536-well plates. In the screen, tetraoctylammonium bromide was used as positive control. Library compounds were measured for their ability to cause acute toxicity in the cell line, as reflected by a decrease in intracellular ATP levels, in a concentration-dependent manner. […] AC50 values were determined from concentration-response data modeled with the standard Hill equation.
# qHTS protocol for CellTiter Glo lymphoblastoid cellular assay
# [Step] [Parameter] [Value] [Description]
# 1. Reagent; 5 uL; 2500 lymphoblastoid cells/well
# 2. Time; 5 hr; 37 C incubation
# 4. Controls; 23 nL; Tetraoctylammonium bromide 6.4pM to 92 uM
# 5. Time; 24 hr; 37 C incubation
# 6. Reagent; 5 uL; CellTiter Glo reagent
# 7. Time; 30 min; Room Temperature
# 8. Detection; Luminescence; Viewlux plate reader
# Keywords: cell viability, cytotoxicity, lymphoblastoid cell line, luminescence, NTPHTS, NTPHTS_NCGC, NIEHS, DSSTox, MLSMR, MLSCN, NIH Roadmap, qHTS, NCGC
# Potency means the concentration at half of the fitted maximal effect.
row,SMILES,Potency
1,C=CC(=O)OCC,inactive
2,CCOP(=S)(OCC)Oc1ccc([N+](=O)[O-])cc1,inactive
3,CCSC(=O)Cl,inactive
4,CCOc1ccc(N)cc1,inactive
5,Cc1cccc([N+](=O)[O-])c1,inactive
6,S=C=Nc1cccc2ccccc12,inactive
7,Nc1ccc(Br)cc1,inactive
8,COc1ccc(N)cc1,inactive
9,CC(=O)[O-].CC(=O)[O-].O.O.O.[Pb+2],inactive
10,CCCCOC(=O)c1ccccc1C(=O)OCCCC,inactive
11,CC(C)(c1ccccc1)c1ccc(O)cc1,inactive
12,CCc1cccc(CC)c1N(COC)C(=O)CCl,inactive
13,CC(C)(C)OOC(C)(C)C,inactive
14,CCOCN(C(=O)CCl)c1c(C)cccc1CC,inactive
15,CCCOC(=O)c1ccccc1C(=O)OCCC,inactive
16,C[C@H]1CCCC(=O)CCC/C=C/c2cc(O)cc(O)c2C(=O)O1,inactive
17,C=CCOC(C)=O,inactive
18,CC(Cl)Cl,inactive
19,c1ccc(-c2ccccc2)cc1,inactive
20,Cc1ccc([N+](=O)[O-])cc1C,inactive

row,SMILES,Potency
1,C1CCC2CCCCC2C1 (stereo not given),inactive
2,O=NN(c1ccccc1)c1ccccc1,inactive
3,C=C(Cl)Cl,inactive
4,C[C@]12CC[C@H]3[C@@H](CCC4=CC(=O)CC[C@@]43C)[C@@H]1CC[C@@H]2O,inactive
5,COc1ccc(C=O)cc1OC,inactive
6,BrCCBr,inactive
7,Brc1ccc(Oc2cc(Br)c(Br)cc2Br)c(Br)c1,inactive
8,O=C(Cl)/C=C/C(=O)Cl,inactive
9,C=CCc1ccc2c(c1)OCO2,inactive
10,Cc1cccc(C#N)c1,inactive
11,CC(O)CCl (stereo not given),inactive
12,N#CCCCl,inactive
13,ClC1=C(Cl)C2(Cl)C3C4CC(C5OC45)C3C1(Cl)C2(Cl)Cl (stereo not given),25.1 µM (active)
14,O=C=NC1CCCCC1,inactive
15,c1ccc2c(c1)CCCC2,inactive
16,c1ccc(N=Nc2ccccc2)cc1,inactive
17,O=NN(CCO)CCO,inactive
18,CCNc1nc(Cl)nc(NC(C)C)n1,inactive
19,C=CCc1ccc(OC)cc1,inactive
20,O=[N+]([O-])c1cccc2ccccc12,inactive
